Assay results: publication PMC7862700, “An all-to-all approach to the identification of sequence-specific readers for epigenetic DNA modifications on cytosine”

Assays:
Experiment in all cases: DAPPL (digital affinity profiling via proximity ligation, sequencing); 10 mM Tris-HCl pH 7.5, 50 mM NaCl, 1 mM DTT, 4% glycerol, room temperature, 30 min; GST-TFs on glutathione beads, 16-mer random dsDNA library, 0.1% formaldehyde crosslink after washing; high values mean tight binding
Details in all cases: protein: recombinant; tags: N-terminal GST; dsDNA, one strand shown
ERF = biological target: T1, ERF (Homo sapiens, UniProt P50548 1-548)
T1 sequence: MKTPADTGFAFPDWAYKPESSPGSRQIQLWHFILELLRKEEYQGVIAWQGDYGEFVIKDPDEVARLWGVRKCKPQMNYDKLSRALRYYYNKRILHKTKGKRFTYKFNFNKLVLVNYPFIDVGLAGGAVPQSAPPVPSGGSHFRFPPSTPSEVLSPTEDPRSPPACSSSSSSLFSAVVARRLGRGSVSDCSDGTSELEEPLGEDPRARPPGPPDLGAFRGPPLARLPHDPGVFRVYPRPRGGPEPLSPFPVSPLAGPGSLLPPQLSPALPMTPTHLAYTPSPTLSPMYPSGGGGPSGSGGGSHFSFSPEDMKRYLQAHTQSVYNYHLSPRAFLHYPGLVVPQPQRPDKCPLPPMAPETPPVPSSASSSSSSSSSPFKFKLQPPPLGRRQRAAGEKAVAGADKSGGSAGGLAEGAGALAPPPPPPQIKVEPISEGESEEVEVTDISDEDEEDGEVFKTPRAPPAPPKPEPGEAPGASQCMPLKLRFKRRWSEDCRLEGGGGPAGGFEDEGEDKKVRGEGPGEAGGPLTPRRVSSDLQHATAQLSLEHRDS
Summary of the method: (§1)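 Binding signal is defined as a hexamer's read frequency for one factor over its frequency for the tag-only sample. To obtain reads, GST-fused human transcription factors were expressed in yeast, captured on glutathione beads, barcoded with DNA and pooled with that sample. Pools met 200 nmole of a 16-mer random double-stranded DNA library in Tris/NaCl/DTT/glycerol buffer for 30 min at room temperature before washing, 0.1% formaldehyde crosslinking, proximity ligation (BsaI/T4 ligase, 1 h, 37 °C), PCR and Illumina NextSeq500 sequencing.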

ETV3L = biological target: T2, ETV3L (Homo sapiens, UniProt Q6ZN32 1-361)
T2 sequence: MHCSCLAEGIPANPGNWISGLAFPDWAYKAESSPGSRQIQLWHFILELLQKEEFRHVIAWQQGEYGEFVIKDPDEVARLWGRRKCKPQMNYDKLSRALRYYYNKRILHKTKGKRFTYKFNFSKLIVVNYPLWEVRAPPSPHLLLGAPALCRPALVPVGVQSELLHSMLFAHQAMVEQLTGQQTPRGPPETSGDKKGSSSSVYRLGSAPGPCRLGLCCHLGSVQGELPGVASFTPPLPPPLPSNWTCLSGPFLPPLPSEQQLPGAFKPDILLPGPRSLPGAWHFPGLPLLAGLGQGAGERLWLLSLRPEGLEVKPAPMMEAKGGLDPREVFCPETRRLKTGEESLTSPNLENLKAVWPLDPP
Summary of the method: as §1

ETS2 = biological target: T3, ETS2 (Homo sapiens, UniProt P15036 1-469)
T3 sequence: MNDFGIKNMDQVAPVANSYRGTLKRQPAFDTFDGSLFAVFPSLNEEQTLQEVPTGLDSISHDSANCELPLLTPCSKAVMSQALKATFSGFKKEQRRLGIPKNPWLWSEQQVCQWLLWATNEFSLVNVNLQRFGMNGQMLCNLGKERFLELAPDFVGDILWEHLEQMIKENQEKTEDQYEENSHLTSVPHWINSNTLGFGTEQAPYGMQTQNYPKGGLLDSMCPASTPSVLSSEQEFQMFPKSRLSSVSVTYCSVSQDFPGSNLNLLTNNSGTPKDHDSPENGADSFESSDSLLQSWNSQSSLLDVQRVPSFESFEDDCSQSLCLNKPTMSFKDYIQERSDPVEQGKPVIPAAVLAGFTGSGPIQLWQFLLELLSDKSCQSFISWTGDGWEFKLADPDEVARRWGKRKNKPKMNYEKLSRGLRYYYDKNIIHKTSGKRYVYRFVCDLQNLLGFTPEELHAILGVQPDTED
Summary of the method: as §1

SPDEF = biological target: T4, SPDEF (Homo sapiens, UniProt O95238 1-335)
T4 sequence: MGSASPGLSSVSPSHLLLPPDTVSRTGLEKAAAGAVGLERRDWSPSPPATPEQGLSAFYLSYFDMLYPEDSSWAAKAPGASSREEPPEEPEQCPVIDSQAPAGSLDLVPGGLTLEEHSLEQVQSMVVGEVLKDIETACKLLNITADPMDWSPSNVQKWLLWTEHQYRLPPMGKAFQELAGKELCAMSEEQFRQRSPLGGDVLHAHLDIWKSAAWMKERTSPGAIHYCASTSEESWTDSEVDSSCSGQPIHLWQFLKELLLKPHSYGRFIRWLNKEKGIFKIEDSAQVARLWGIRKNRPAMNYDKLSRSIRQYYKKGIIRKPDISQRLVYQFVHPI
Summary of the method: as §1

ETV7 = biological target: T5, ETV7 (Homo sapiens, UniProt Q9Y603 1-341)
T5 sequence: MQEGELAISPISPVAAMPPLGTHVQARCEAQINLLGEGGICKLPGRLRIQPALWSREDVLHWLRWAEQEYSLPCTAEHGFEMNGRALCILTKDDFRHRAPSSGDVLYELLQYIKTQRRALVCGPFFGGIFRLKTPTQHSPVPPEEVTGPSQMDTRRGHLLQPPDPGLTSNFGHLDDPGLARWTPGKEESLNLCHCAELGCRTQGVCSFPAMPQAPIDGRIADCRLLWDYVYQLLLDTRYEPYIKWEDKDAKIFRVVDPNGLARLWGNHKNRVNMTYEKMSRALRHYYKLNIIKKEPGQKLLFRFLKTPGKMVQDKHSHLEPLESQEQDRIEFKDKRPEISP
Summary of the method: as §1

ELF5 = biological target: T6, ELF5 (Homo sapiens, UniProt Q9UKW6-2 1-255)
T6 sequence: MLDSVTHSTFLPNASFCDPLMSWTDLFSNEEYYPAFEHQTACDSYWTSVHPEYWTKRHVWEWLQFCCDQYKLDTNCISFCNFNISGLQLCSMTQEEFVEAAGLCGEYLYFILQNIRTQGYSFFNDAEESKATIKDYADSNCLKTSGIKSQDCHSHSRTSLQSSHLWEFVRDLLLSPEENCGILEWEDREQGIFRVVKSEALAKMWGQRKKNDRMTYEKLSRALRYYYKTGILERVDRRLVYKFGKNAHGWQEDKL
Summary of the method: as §1

ETV3 = biological target: T7, ETV3 (Homo sapiens, UniProt P41162-2 1-143)
T7 sequence: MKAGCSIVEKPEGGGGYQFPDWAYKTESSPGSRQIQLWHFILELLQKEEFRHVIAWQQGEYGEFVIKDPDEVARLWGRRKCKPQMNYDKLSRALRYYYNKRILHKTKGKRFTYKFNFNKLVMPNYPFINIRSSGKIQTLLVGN
Summary of the method: as §1

ETV6 = ETV6 (Homo sapiens, UniProt P41212 1-452)
Sequence of ETV6 (P41212 whole entry): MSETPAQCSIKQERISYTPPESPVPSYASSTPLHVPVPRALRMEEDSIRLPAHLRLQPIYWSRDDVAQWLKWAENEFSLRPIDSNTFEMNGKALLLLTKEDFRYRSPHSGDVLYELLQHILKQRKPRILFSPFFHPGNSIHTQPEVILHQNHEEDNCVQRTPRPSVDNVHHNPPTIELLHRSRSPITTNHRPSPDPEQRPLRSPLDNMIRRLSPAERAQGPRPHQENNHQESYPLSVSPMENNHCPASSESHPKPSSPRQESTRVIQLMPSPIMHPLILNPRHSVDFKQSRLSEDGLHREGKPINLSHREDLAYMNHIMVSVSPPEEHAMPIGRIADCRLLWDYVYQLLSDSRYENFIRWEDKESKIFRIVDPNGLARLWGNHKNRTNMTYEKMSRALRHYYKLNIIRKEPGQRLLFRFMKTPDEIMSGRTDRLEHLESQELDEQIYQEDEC
Summary of the method: as §1

Sequence | binding signal (ERF) | binding signal (ETV3L) | binding signal (ETS2) | binding signal (SPDEF) | binding signal (ETV7) | binding signal (ELF5) | binding signal (ETV3) | binding signal (ETV6)
TAACAT | 1.33 fold enrichment (6-mer frequency, TF over GST control) | 1.32 fold enrichment (6-mer frequency, TF over GST control) | 1.28 fold enrichment (6-mer frequency, TF over GST control) | 1.34 fold enrichment (6-mer frequency, TF over GST control) | 1.3 fold enrichment (6-mer frequency, TF over GST control) | 1.35 fold enrichment (6-mer frequency, TF over GST control) | 1.26 fold enrichment (6-mer frequency, TF over GST control) | 1.4 fold enrichment (6-mer frequency, TF over GST control)
TCTATT | 1.26 fold enrichment (6-mer frequency, TF over GST control) | 1.28 fold enrichment (6-mer frequency, TF over GST control) | 1.23 fold enrichment (6-mer frequency, TF over GST control) | 1.37 fold enrichment (6-mer frequency, TF over GST control) | 1.11 fold enrichment (6-mer frequency, TF over GST control) | 1.18 fold enrichment (6-mer frequency, TF over GST control) | 1.25 fold enrichment (6-mer frequency, TF over GST control) | 1.29 fold enrichment (6-mer frequency, TF over GST control)
CTTAAT | 1.27 fold enrichment (6-mer frequency, TF over GST control) | 1.4 fold enrichment (6-mer frequency, TF over GST control) | 1.37 fold enrichment (6-mer frequency, TF over GST control) | 1.25 fold enrichment (6-mer frequency, TF over GST control) | 1.33 fold enrichment (6-mer frequency, TF over GST control) | 1.25 fold enrichment (6-mer frequency, TF over GST control) | 1.27 fold enrichment (6-mer frequency, TF over GST control) | 1.25 fold enrichment (6-mer frequency, TF over GST control)
TTTCCG | 3.3 fold enrichment (6-mer frequency, TF over GST control) | 3.52 fold enrichment (6-mer frequency, TF over GST control) | 3.92 fold enrichment (6-mer frequency, TF over GST control) | 3.35 fold enrichment (6-mer frequency, TF over GST control) | 3.55 fold enrichment (6-mer frequency, TF over GST control) | 5.34 fold enrichment (6-mer frequency, TF over GST control) | 4.06 fold enrichment (6-mer frequency, TF over GST control) | 4.37 fold enrichment (6-mer frequency, TF over GST control)
CTGACT | 1.33 fold enrichment (6-mer frequency, TF over GST control) | 1.22 fold enrichment (6-mer frequency, TF over GST control) | 1.42 fold enrichment (6-mer frequency, TF over GST control) | 1.22 fold enrichment (6-mer frequency, TF over GST control) | 1.33 fold enrichment (6-mer frequency, TF over GST control) | 1.32 fold enrichment (6-mer frequency, TF over GST control) | 1.28 fold enrichment (6-mer frequency, TF over GST control) | 1.24 fold enrichment (6-mer frequency, TF over GST control)
CCCGTA | 1.09 fold enrichment (6-mer frequency, TF over GST control) | 1.19 fold enrichment (6-mer frequency, TF over GST control) | 1.2 fold enrichment (6-mer frequency, TF over GST control) | 1.24 fold enrichment (6-mer frequency, TF over GST control) | 1.12 fold enrichment (6-mer frequency, TF over GST control) | 1.21 fold enrichment (6-mer frequency, TF over GST control) | 1.21 fold enrichment (6-mer frequency, TF over GST control) | 1.25 fold enrichment (6-mer frequency, TF over GST control)
TCTCTG | 1.49 fold enrichment (6-mer frequency, TF over GST control) | 1.49 fold enrichment (6-mer frequency, TF over GST control) | 1.61 fold enrichment (6-mer frequency, TF over GST control) | 1.5 fold enrichment (6-mer frequency, TF over GST control) | 1.29 fold enrichment (6-mer frequency, TF over GST control) | 1.42 fold enrichment (6-mer frequency, TF over GST control) | 1.48 fold enrichment (6-mer frequency, TF over GST control) | 1.52 fold enrichment (6-mer frequency, TF over GST control)
CTTTGC | 1.32 fold enrichment (6-mer frequency, TF over GST control) | 1.33 fold enrichment (6-mer frequency, TF over GST control) | 1.34 fold enrichment (6-mer frequency, TF over GST control) | 1.24 fold enrichment (6-mer frequency, TF over GST control) | 1.28 fold enrichment (6-mer frequency, TF over GST control) | 1.29 fold enrichment (6-mer frequency, TF over GST control) | 1.37 fold enrichment (6-mer frequency, TF over GST control) | 1.18 fold enrichment (6-mer frequency, TF over GST control)
ATCCGG | 2.34 fold enrichment (6-mer frequency, TF over GST control) | 2.49 fold enrichment (6-mer frequency, TF over GST control) | 2.66 fold enrichment (6-mer frequency, TF over GST control) | 4.67 fold enrichment (6-mer frequency, TF over GST control) | 2.25 fold enrichment (6-mer frequency, TF over GST control) | 3.06 fold enrichment (6-mer frequency, TF over GST control) | 2.9 fold enrichment (6-mer frequency, TF over GST control) | 2.37 fold enrichment (6-mer frequency, TF over GST control)
